# Shown are actives, neighbours in structure and some others; about 2.4% of the full set was active somewhere.
# D2 PAM-1: positively modulates the human D2 dopamine receptor allosterically. P14416. HEK293 T-REx D2, calcium flux, EC20 dopamine potentiation. potentiation, % at 10 µM. 0.34% of 340,000 active. AID 485347;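 active means potentiation over 3 SD above the plate norm, cut at about 30% in these data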
# Target sequence (P14416 whole entry, looked up): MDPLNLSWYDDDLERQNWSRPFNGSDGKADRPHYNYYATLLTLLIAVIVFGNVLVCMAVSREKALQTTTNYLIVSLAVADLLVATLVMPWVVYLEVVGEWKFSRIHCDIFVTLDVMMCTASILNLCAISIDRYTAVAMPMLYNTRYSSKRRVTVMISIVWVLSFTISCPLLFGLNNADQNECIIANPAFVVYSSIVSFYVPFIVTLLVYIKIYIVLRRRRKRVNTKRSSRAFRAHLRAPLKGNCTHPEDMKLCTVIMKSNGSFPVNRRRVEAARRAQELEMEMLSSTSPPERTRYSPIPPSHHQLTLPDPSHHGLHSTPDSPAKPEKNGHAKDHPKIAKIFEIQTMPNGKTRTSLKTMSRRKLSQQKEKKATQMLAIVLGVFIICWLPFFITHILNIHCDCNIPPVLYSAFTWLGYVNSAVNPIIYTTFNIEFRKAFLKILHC
#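 Potentiation of an EC20 dopamine calcium response is measured in a force-coupled, tetracycline-inducible Hek293 Trex D2 line. Compound-only kinetic reads over 180 s flag agonists before dopamine addition.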
# D2 ag-1: human D2 receptor agonism in beta-arrestin assay; P14416; DiscoveRx PathHunter D2 beta-arrestin, luminescence, 90 min; 100% = 57 uM dopamine signal; activation, % (no concentration beside the values); 0.084% of 360,000 active; AID 624465; in the data active means activation above about 40%; inconclusive means between about 15% and that limit
#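 DiscoveRx PathHunter D2 beta-arrestin cells (2,100/well) attached overnight, then compound-stimulated 90 min at 37 C in HBSS/10 mM HEPES/0.1% Tween-20 buffer; beta-galactosidase complementation read by luminescence after 1 h at ambient temperature. Dopamine 57 uM final (EC100) as control.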
# D2 antagonist: antagonists of human D2 dopamine receptor; HEK293 TREx D2 cells, calcium flux, dopamine EC80; inhibition, % at 10 µM; 2% of 340,000 active; in the data active means inhibition above about 30%; inactive means below that, where a call was filed
#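 Tetracycline-induced HEK293 T-REx cells expressing D2 force-coupled to calcium signalling were dye-loaded, exposed to compound for 180 s, then challenged with an EC80 of dopamine; calcium flux was followed kinetically for a further 180 s.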
# D2 ag-2: agonists of human D2 dopamine receptor | P14416 | HEK293 T-REx D2 cells, calcium flux agonist mode | activation, % at 2 µM | 0.53% of 340,000 active | AID 485358;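 active means activation over 3 SD above normal in the single-dose calcium agonist read, cut at about 30% in these data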
#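 Calcium-flux readout, 1 cycle/sec over 180 s following compound pin transfer, in inducible HEK293 Trex D2 cells (force-coupled); dopamine controls included. Positive calcium responses during this window marked compounds as potential agonists.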
# D2 PAM-2: potentiates the human D2 dopamine receptor allosterically. potentiation, % (test concentration not listed). DiscoveRx D2 beta-arrestin cells, luminescence, 90 min; 100% = 57 uM dopamine signal. P14416. AID 624464. 0.23% of 360,000 active; in the data active means potentiation above about 50%; inconclusive means mostly about 30% to 49%
#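 PathHunter D2 cells, attached overnight at 37 deg C, received compound in DMSO plus dopamine at EC20 (50 nM final) for 90 min at 37 deg C. Beta-arrestin recruitment was read as luminescence after 1 h with detection reagent at ambient temperature.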
# Numbers stand for hits; . = inactive; ? = inconclusive; / = no result shown.
SMILES,D2 PAM-1,D2 ag-1,D2 antagonist,D2 ag-2,D2 PAM-2
C[C@@H]1CN([C@H](C)CO)C(=O)c2cc(C#CC3CCCCC3)cnc2O[C@H]1CN(C)Cc1cccnc1,/,.,/,/,.
Cc1ccc(-c2noc(CCC(=O)NCc3ccco3)n2)cc1,.,.,60,.,.
O=C(COc1ccc(/C=N/NC(=O)c2ccncc2)cc1)Nc1ccc([N+](=O)[O-])cc1,/,.,42,.,.
O=C(COC(=O)CCNS(=O)(=O)c1ccccc1)Nc1ccc(OC(F)F)cc1,.,.,50,.,.
O=C(NC1CCN(Cc2ccccc2)CC1)c1ccccc1OCc1ccccc1,.,.,86,.,.
O=C1CCCc2[nH]c(=O)c(-c3nc(-c4cccc([N+](=O)[O-])c4)cs3)cc21,.,/,/,.,/
COc1ccc(Cn2c(C)nc3oc4cc(OC)ccc4c(=O)c3c2=O)cc1,.,.,72,.,.
CCc1ccccc1Nc1nn2c(=O)c3ccc(C(=O)NCCC4=CCCCC4)cc3nc2s1,.,/,/,.,/
OC(COc1ccccc1)CN1CCN(Cc2ccc3c(c2)OCO3)CC1 (stereo not drawn),.,.,35.9,.,.
CCn1c(=N)n(CCOc2ccc(Br)cc2)c2ccccc21,.,/,/,.,/
COC(=O)c1ccccc1OCCN1CCCCCC1,.,.,38.9,.,.
CC1=C(C(=O)OCc2ccccc2)C(c2cccc([N+](=O)[O-])c2)NC(=O)N1 (stereo not drawn),.,.,.,.,59
COCC(=O)Nc1ncc(S(=O)(=O)c2ccc([N+](=O)[O-])cc2)s1,.,?,.,.,?
COc1ccc(Cl)cc1NC(=O)CN(C)C(=O)c1ccc(C)s1,.,.,.,.,.
CN1CCN(C2Cc3cc(F)ccc3Sc3ccc(Cl)cc32)CC1 (stereo not drawn),/,.,/,/,.
CCC(=O)Nc1cccc(NC(=O)c2ccc(C)cc2Cl)c1,.,.,35,.,.
CN1C(=O)/C(=C/c2ccc(OC(=O)c3ccco3)cc2)SC1=S,.,.,.,.,.
CC(C)c1ccc(-c2nc(N3CCCC3)nc3n[nH]c(N)c23)cc1,44,.,.,.,.
Cc1cccc(N2CCN(C(=O)Cn3cnc4sc(C)c(S(=O)(=O)N5CCN(c6ncccn6)CC5)c4c3=O)CC2C)c1 (stereo not drawn),.,/,/,.,/
CN(c1ccc(OCC(=O)Nc2ccccc2C(=O)O)cc1)S(=O)(=O)c1ccc(Cl)cc1,/,.,/,/,62.2
CCc1ccccc1NC(=S)NC1CC2CCC(C1)N2Cc1ccco1 (stereo not drawn),.,.,.,.,.
O=C(NC1CCCC1)C(c1ccc(Cl)cc1)N1CCOCC1 (stereo not drawn),.,.,32,.,.
O=C(Nc1ccc2nc(SCC(=O)N3CCCC3)sc2c1)c1cccc(Br)c1,.,/,/,/,/
CCc1nc2c(OCc3ccc4c(c3)OCO4)cccn2c1N(C=O)Cc1ccccc1,/,.,/,/,.
CCOC(=O)C1(CC2CCCCO2)CCN(C(=O)Nc2ccc(C(=O)OC)cc2)CC1 (stereo not drawn),.,.,32,.,.
SMILES,D2 PAM-1,D2 ag-1,D2 antagonist,D2 ag-2,D2 PAM-2
Cc1ccc(CNC(=O)c2nnn(Cc3ccc(F)cc3)c2N)cc1,.,/,/,.,/
CC(C)(C)SCCNC(=O)CN(c1ccccc1)S(=O)(=O)c1ccc(F)cc1,.,.,32.2,.,.
Cc1ccc2nc(NC(=O)CSc3nc4c(c(=O)n3C)SC(C)C4)sc2c1 (stereo not drawn),32.0,.,.,.,.
COc1ccccc1-c1nnc2n(CCc3ccccc3)c(=O)c3ccccc3n12,.,/,/,/,/
CCCN1CCN(CCNC(=O)Nc2ccccc2Cl)CC1,.,.,.,.,.
c1ccc2oc(CCc3nc4ccccc4o3)nc2c1,.,.,/,/,.
O=c1cc2nc(-c3ccccc3F)nc(SCc3ccc(Br)cc3)n2[nH]1,.,/,/,/,/
CN(CC(=O)N1CC=C(c2ccccc2)CC1)S(=O)(=O)c1ccc2c(c1)c(=O)n(C)c(=O)n2C,.,.,31,.,.
O=C(NC1CCCCC1)C(c1ccncc1)N(C(=O)c1csnn1)c1ccc(F)cc1 (stereo not drawn),.,.,37,.,.
S=C(Nc1ccc(Cl)c(Cl)c1)NC1CCN(Cc2ccccc2)CC1,.,.,45.2,.,.
O=C(O)COc1ccccc1/C=N/NC(=O)C(O)c1ccccc1 (stereo not drawn),.,.,.,.,.
CC(=O)NCCCC(=O)NNC1CC(=O)N(c2cccc(Cl)c2)C1=O (stereo not drawn),.,.,37.1,.,.
O=C(CN1CCC2(CC1)OCCO2)c1ccc2cc[nH]c2c1,.,.,.,.,.
N/C(Cc1cccc2ccccc12)=N\OC(=O)c1ccccc1F,.,?,.,.,60.9
CN(C)CCCN1c2ccccc2CCc2ccc(Cl)cc21,.,.,89.1,.,.
COc1ccc(NC(=O)c2ncn(-c3ccccc3)n2)cc1Cl,.,/,/,.,/
COc1ccc(NC(=O)CN(c2ccccc2OC)S(C)(=O)=O)c(OC)c1,.,/,/,.,/
CCOC1(OCC)C(c2ccc(Cl)cc2)C(C#N)(C#N)C1(OCC)OCC (stereo not drawn),.,.,38,.,.
O=C(COC(=O)c1ccc([N+](=O)[O-])o1)NCc1ccccc1,/,.,/,/,.
O=C(Nc1ccccc1)c1ccc2nc(-c3ccco3)c(-c3ccco3)nc2c1,.,.,.,.,?
CCC(=O)Nc1sc2c(c1C(N)=O)CCN(Cc1ccccc1)C2,.,.,38.1,54.5,.
CCN(CC(=O)Nc1c(F)cccc1F)C(=O)C1COc2ccccc2O1 (stereo not drawn),.,.,35.7,.,.
O=C(CCc1nc(-c2ccccc2)no1)NCc1ccco1,.,.,.,.,.
CCOCCCNc1nc2c(C)cccn2c(=O)c1/C=C1\SC(=S)N(CC(C)C)C1=O,.,.,.,.,.
CCOC(=O)c1cc(CC)sc1NC(=O)COC(=O)c1ccccn1,.,.,.,.,.
SMILES,D2 PAM-1,D2 ag-1,D2 antagonist,D2 ag-2,D2 PAM-2
CN(c1ccccc1)S(=O)(=O)c1cccc(NC(=O)CN2CCc3ccccc3C2)c1,.,?,33,.,.
Fc1ccc(NC(=S)NC2CCN(Cc3ccccc3)CC2)cc1,/,.,/,/,.
COc1cc(CN2CCN(c3cccc(C)c3C)CC2)cc(OC)c1O,.,.,41.6,.,.
Cc1cc(C)nc(N(C#N)Cc2ccccc2C)n1,.,.,50,.,.
CCCCn1c(SCC(=O)c2cc(OC)ccc2OC)nc2cc(S(N)(=O)=O)ccc21,.,.,.,.,.
CCC12CN3CC(CC)(CN(C1)C3c1cc(Br)ccc1OC)C2=O (stereo not drawn),.,/,/,.,/
Cn1c(=O)oc2cc(S(=O)(=O)NCCC(=O)NCCc3ccc(Cl)cc3)ccc21,.,.,59.1,.,.
COc1ccc(Cl)cc1S(=O)(=O)n1cnc2ccccc21,.,.,79.0,.,.
CCN(CC)c1ccc(/C=C2\C(=O)c3ccc(C(=O)O)cc3C2=O)cc1,.,.,54.4,109.9,.
CCOC(=O)c1c(C)n(-c2ccc(C)cc2)c2c(CC(C)=O)c(Br)c(OC)c(O)c12,.,.,.,.,.

# Compound activity: PubChem BioAssay, National Center for Advancing Translational Sciences (NCATS)
